Experimental data reported in PubChem BioAssay (NCATS).
Records with an inconclusive call do not appear. Active and inactive are the calls of the source. The call rests on the fitted dose curve; in most records, active means well fitted curve in the direction sought with a large enough effect; inconclusive means small, poorly fitted or top-dose-only effect, or another doubt; inactive means no such curve, though single readings can be large; an effect the other way counts as inactive or inconclusive.

What was measured:
[1] = qHTS of pediatric cancer cell lines to identify multiple opportunities for drug repurposing: Primary screen for Rh41 cells (AID 1347108); settings: Rh41 rhabdomyosarcoma viability, CellTiter-Glo luminescence, 48 h; series mostly up to 46 µM; further: nearly all actives have a fitted effect of over 70% in size
Summary of the method: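 Cells seeded at 500-1,000 cells/well in growth media, rested 5 hours at 37 degrees C, 5% CO2, then dosed; MIPE compounds at 11-point (from 0.78 nM) and NPC at 8-point (from 0.59 nM) final concentrations. Viability by CellTiter-Glo luminescence after 48 hours.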

[2] = qHTS of pediatric cancer cell lines to identify multiple opportunities for drug repurposing: Confirmatory screen for NB1643 cells (AID 1347109); settings: NB1643 neuroblastoma cell viability; series mostly up to 45.9 µM; further: nearly all actives have a fitted effect of over 45% in size
Summary of the method: (§1)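 Cells (500-1,000/well) rested 5 h, then received compounds for 48 h; metabolically active cells were measured by CellTiter-Glo luminescence. Final concentrations spanned up to 46 µM (MIPE, 11-point) or 0.59 nM-46 µM (NPC, 8-point) in primary screens, 11-point in follow-ups.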

[3] = qHTS of pediatric cancer cell lines to identify multiple opportunities for drug repurposing: Confirmatory screen for A673 cells (AID 1347110); settings: A673 Ewing sarcoma cell viability; series mostly up to 45.9 µM;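 further: cells exposed to compound for 48 h before the viability read; nearly all actives have a fitted effect of over 65% in size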
Summary of the method: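 A673 cells at 500-1,000 cells/well were dosed 5 h after plating, in dilution series up to 46 uM final; primary runs used 8 or 11 points and confirmatory runs used 11 points. Viability was read by CellTiter-Glo luminescence after 48 h, against DMSO and 2.3 uM bortezomib controls.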

[4] = qHTS of pediatric cancer cell lines to identify multiple opportunities for drug repurposing: Confirmatory screen for SK-N-MC cells (AID 1347111); settings: SK-N-MC cell viability; series mostly up to 45.9 µM;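 further: cells exposed to compound for 48 h before the readout; nearly all actives have a fitted effect of over 70% in size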
Summary of the method: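 Seed 500-1,000 cells/well; rest 5 h at 37 degrees C. Pin-transfer compounds, 11-point titration. Incubate 48 h. Add CellTiter-Glo, 15 min RT, read luminescence.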

[5] = qHTS of pediatric cancer cell lines to identify multiple opportunities for drug repurposing: Confirmatory screen for BT-12 cells (AID 1347112); settings: BT-12 rhabdoid tumor cells, viability; series mostly up to 45.9 µM;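 further: viability read after 48 h of compound exposure; nearly all actives have a fitted effect of over 55% in size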
Summary of the method: as §1

[6] = qHTS of pediatric cancer cell lines to identify multiple opportunities for drug repurposing: Confirmatory screen for LAN-5 cells (AID 1347113); settings: LAN-5 neuroblastoma cell viability; series mostly up to 45.9 µM; further: nearly all actives have a fitted effect of over 65% in size
Summary of the method: as §1

[7] = qHTS of pediatric cancer cell lines to identify multiple opportunities for drug repurposing: Confirmatory screen for DAOY cells (AID 1347114); settings: DAOY medulloblastoma cells viability, cytotoxicity qHTS; series mostly up to 45.9 µM; further: nearly all actives have a fitted effect of over 65% in size
Summary of the method: (§2)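 Viability measured as metabolically active cells via CellTiter-Glo luminescence following 48 hours of compound exposure, 11-point dilutions in confirmatory testing. 500-1,000 cells/well plated 5 hours before dosing; controls were DMSO and 2.3 µM bortezomib.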

[8] = qHTS of pediatric cancer cell lines to identify multiple opportunities for drug repurposing: Confirmatory screen for SJ-GBM2 cells (AID 1347116); settings: SJ-GBM2 glioblastoma cells, viability; series mostly up to 45.9 µM; further: nearly all actives have a fitted effect of over 60% in size
Summary of the method: as §2

[9] = qHTS of pediatric cancer cell lines to identify multiple opportunities for drug repurposing: Confirmatory screen for NB-EBc1 cells (AID 1347115); settings: NB-EBc1 neuroblastoma cells, viability (cytotoxicity); series mostly up to 45.9 µM;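 further: cells exposed to compound for 48 h before the viability read; nearly all actives have a fitted effect of over 45% in size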
Summary of the method: as §1
Potency means the concentration at half of the fitted maximal effect.

Structure (SMILES) | Potency [1] | Potency [2] | Potency [3] | Potency [4] | Potency [5] | Potency [6] | Potency [7] | Potency [8] | Potency [9]
C=CC(=O)Nc1cccc(Oc2nc(Nc3ccc(N4CCN(C)CC4)cc3)ncc2Cl)c1 | 11.8 µM (active) | 8.27 µM (active) | 16.5 µM (active) | 1.31 µM (active) | 16.5 µM (active) | 6.57 µM (active) | 18.5 µM (active) | – | –
COc1cccc(Nc2c(C(N)=O)cnc3c(C)cc(S(=O)(=O)c4cccc(C(=O)N(C)C)c4)cc23)c1 | inactive | inactive | inactive | – | inactive | inactive | – | inactive | –
CN(C)CCCN=c1c2ccccc2n(C)c2[nH]c(=O)n(C)c(=O)c12 | 9.35 µM (active) | 23.3 µM (active) | – | – | 23.3 µM (active) | 23.3 µM (active) | inactive | – | –
O=C(O)c1ccc2cc(-c3ccc(O)c(C45CC6CC(CC(C6)C4)C5)c3)ccc2c1 | 5.9 µM (active) | 2.93 µM (active) | 2.93 µM (active) | 1.17 µM (active) | inactive | 1.47 µM (active) | 3.69 µM (active) | – | 0.737 µM (active)
COC(=O)c1ccc2c(C(=Nc3ccc(N(C)C(=O)CN4CCN(C)CC4)cc3)c3ccccc3)c(O)[nH]c2c1 | 18.7 µM (active) | 16.5 µM (active) | – | 18.5 µM (active) | inactive | 18.5 µM (active) | 26.1 µM (active) | inactive | –
CC1(C)OC2=C(C(=O)c3ccccc3C2=O)[C@H](NCc2ccccc2)[C@H]1O | 7.43 µM (active) | 7.37 µM (active) | 2.93 µM (active) | 5.22 µM (active) | 20.8 µM (active) | 7.37 µM (active) | – | 7.37 µM (active) | 9.27 µM (active)
Cc1nc2ccc(CN(C)c3ccc(C(=O)N[C@@H](CCC(=O)O)C(=O)O)s3)cc2c(=O)[nH]1 | inactive | inactive | 0.0827 µM (active) | 0.0185 µM (active) | inactive | inactive | inactive | – | –
Cc1c(NC(=O)OC[C@@H]2COCCN2)cn2ncnc(Nc3ccc4c(cnn4Cc4cccc(F)c4)c3)c12 | – | inactive | 18.5 µM (active) | – | 26.1 µM (active) | – | 20.8 µM (active) | – | –
COc1c(OCCCN2CCOCC2)ccc2c3n(c(=NC(=O)c4cnc(N)nc4)nc12)CCN3 | – | 2.29 µM (active) | 1.02 µM (active) | 1.02 µM (active) | inactive | 0.644 µM (active) | inactive | 2.04 µM (active) | 2.57 µM (active)
O=C(NC1CCNCC1)c1[nH]ncc1NC(=O)c1c(Cl)cccc1Cl | 0.743 µM (active) | – | 0.414 µM (active) | 3.02 µM (active) | 3.02 µM (active) | – | 1.17 µM (active) | 1.31 µM (active) | –
C=CCn1c(=O)c2cnc(Nc3ccc(N4CCN(C)CC4)cc3)nc2n1-c1cccc(C(C)(C)O)n1 | 0.469 µM (active) | – | 2.61 µM (active) | – | 10.4 µM (active) | – | – | 0.737 µM (active) | –
Cc1cnc(-c2cnc(NCCNc3ccc(C#N)cn3)nc2-c2ccc(Cl)cc2Cl)[nH]1 | – | inactive | – | 11.7 µM (active) | inactive | inactive | 16.5 µM (active) | inactive | –
CS(=O)(=O)N1CCN(Cc2cc3nc(-c4cccc5[nH]ncc45)nc(N4CCOCC4)c3s2)CC1 | – | 8.51 µM (active) | 3.39 µM (active) | 1.7 µM (active) | – | 1.91 µM (active) | – | 21.4 µM (active) | 6.03 µM (active)
Cc1ccc(C(=O)Nc2cccc(C(F)(F)F)c2)cc1-c1ccc2nc(NCCN3CCOCC3)ncc2c1 | – | 6.57 µM (active) | 13.1 µM (active) | 14.7 µM (active) | – | 9.27 µM (active) | 20.8 µM (active) | 13.1 µM (active) | –
CC[C@@H]1C(=O)N(C)c2cnc(Nc3ccc(C(=O)NC4CCN(C)CC4)cc3OC)nc2N1C1CCCC1 | – | 3.29 µM (active) | 0.0369 µM (active) | 0.0465 µM (active) | 16.5 µM (active) | 5.22 µM (active) | – | 1.04 µM (active) | –
O=C(Cc1ccc(-c2ccc(OCCN3CCOCC3)cc2)cn1)NCc1ccccc1 | 0.0296 µM (active) | – | 0.131 µM (active) | 0.147 µM (active) | – | 0.147 µM (active) | 0.117 µM (active) | – | –
Cc1cnc(Nc2ccc(F)cc2Cl)nc1-c1c[nH]c(C(=O)N[C@H](CO)c2cccc(Cl)c2)c1 | 18.7 µM (active) | – | 0.827 µM (active) | inactive | – | inactive | – | – | –
CC(C)c1cc(C(=O)N2Cc3ccc(CN4CCN(C)CC4)cc3C2)c(O)cc1O | – | 0.369 µM (active) | 0.293 µM (active) | 0.585 µM (active) | 16.5 µM (active) | 0.465 µM (active) | – | – | –
CN1CCN(c2cc(C(=O)Nc3ccc4c(c3)-c3c(c(C(N)=O)nn3-c3ccc(F)cc3)CC4)c(Cl)cn2)CC1 | – | 23.3 µM (active) | 14.7 µM (active) | 20.8 µM (active) | – | 16.5 µM (active) | – | – | –
CCOc1cc2ncc(C#N)c(Nc3ccc(F)c(Cl)c3)c2cc1NC(=O)C=CCN(C)C | 1.87 µM (active) | – | – | 0.0657 µM (active) | 0.208 µM (active) | inactive | – | inactive | –
